The supplement of paper PMC12282887
± gives the standard deviation of the averaged measurements.

Tests used:
Experiment in all cases: promoter activity interaction Z-score (Lux/OD deviation from empty-vector control); higher = stronger promoter induction by the compound
[1] = system: E. coli BW25113 acrABp lux reporter
Method in brief: (§1)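 Every compound was given at four 1:2 dilutions, in biological duplicates, to E. coli BW25113 carrying low-copy luxCDABE promoter reporters in wild-type or single-gene deletion backgrounds. Growth in 40 µl LB Lennox in 384-well plates at 37°C was followed by OD600 and luminescence readings every 30 min for 12 h, integrated over 0–8 h for wild type and 1–9 h for deletion strains, with wells below 10% of the median growth value excluded. Scores are Z-transformed residuals of growth-normalised luminescence fitted against a control.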

[2] = system: E. coli BW25113 micFp lux reporter
Method in brief: as §1

[3] = system: E. coli BW25113 ompFp lux reporter
Method in brief: as §1

[4] = system: E. coli BW25113 robp lux reporter
Method in brief: as §1

[5] = system: E. coli BW25113 soxSp lux reporter
Method in brief: as §1

[6] = system: E. coli BW25113 tolCp lux reporter
Method in brief: as §1

[7] = 0.11 µg/ml, genetic background: wild type
[8] = 0.11 µg/ml, genetic background: ΔmarA
[9] = 0.11 µg/ml, genetic background: Δrob
[10] = 0.11 µg/ml, genetic background: ΔsoxS
[11] = 0.23 µg/ml, genetic background: wild type
[12] = 0.23 µg/ml, genetic background: ΔmarA
[13] = 0.23 µg/ml, genetic background: Δrob
[14] = 0.23 µg/ml, genetic background: ΔsoxS
[15] = 0.46 µg/ml, genetic background: wild type
[16] = 0.46 µg/ml, genetic background: ΔmarA
[17] = 0.46 µg/ml, genetic background: Δrob
[18] = 0.46 µg/ml, genetic background: ΔsoxS
[19] = 1 µg/ml, genetic background: wild type
[20] = 1 µg/ml, genetic background: ΔmarA
[21] = 1 µg/ml, genetic background: Δrob
[22] = 1 µg/ml, genetic background: ΔsoxS
[23] = 2.1 µg/ml, genetic background: wild type
[24] = 2.1 µg/ml, genetic background: ΔmarA
[25] = 2.1 µg/ml, genetic background: Δrob
[26] = 2.1 µg/ml, genetic background: ΔsoxS
[27] = 4.1 µg/ml, genetic background: wild type
[28] = 4.1 µg/ml, genetic background: ΔmarA
[29] = 4.1 µg/ml, genetic background: Δrob
[30] = 4.1 µg/ml, genetic background: ΔsoxS
[31] = 8.2 µg/ml, genetic background: wild type

SMILES: N[C@@H](C(=O)N[C@@H]1C(=O)N2C(C(=O)O)=C(Cl)CS[C@H]12)c1ccccc1 [Cefaclor]
- promoter activity interaction Z-score [1, 7]: -0.0672 ± 0.0046
- promoter activity interaction Z-score [1, 8]: 0.0667 ± 0.63
- promoter activity interaction Z-score [1, 9]: -0.0825 ± 0.022
- promoter activity interaction Z-score [1, 10]: 0.202 ± 0.33
- promoter activity interaction Z-score [1, 11]: 0.0822 ± 0.27
- promoter activity interaction Z-score [1, 12]: -0.226 ± 0.26
- promoter activity interaction Z-score [1, 13]: -0.0254 ± 0.2
- promoter activity interaction Z-score [1, 14]: 0.108 ± 0.18
- promoter activity interaction Z-score [1, 15]: -0.327 ± 0.23
- promoter activity interaction Z-score [1, 16]: 0.267 ± 0.91
- promoter activity interaction Z-score [1, 17]: 0.0322 ± 0.2
- promoter activity interaction Z-score [1, 18]: 0.0468 ± 0.32
- promoter activity interaction Z-score [2, 7]: -0.186 ± 0.14
- promoter activity interaction Z-score [2, 8]: -0.0579 ± 0.053
- promoter activity interaction Z-score [2, 9]: -0.0069 ± 0.16
- promoter activity interaction Z-score [2, 10]: -0.168 ± 0.014
- promoter activity interaction Z-score [2, 11]: 0.286 ± 0.18
- promoter activity interaction Z-score [2, 12]: 0.0237 ± 0.12
- promoter activity interaction Z-score [2, 13]: -0.137 ± 0.035
- promoter activity interaction Z-score [2, 14]: -0.23 ± 0.11
- promoter activity interaction Z-score [2, 15]: -0.0523 ± 0.022
- promoter activity interaction Z-score [2, 16]: -0.0548 ± 0.1
- promoter activity interaction Z-score [2, 17]: 0.072 ± 0.35
- promoter activity interaction Z-score [2, 18]: 0.0997 ± 0.0034
- promoter activity interaction Z-score [3, 7]: -0.0486 ± 0.033
- promoter activity interaction Z-score [3, 8]: 0.00202 ± 0.074
- promoter activity interaction Z-score [3, 9]: -0.037 ± 0.097
- promoter activity interaction Z-score [3, 10]: 0.00353 ± 0.4
- promoter activity interaction Z-score [3, 11]: 0.205 ± 0.32
- promoter activity interaction Z-score [3, 12]: -0.158 ± 0.14
- promoter activity interaction Z-score [3, 13]: 0.0924 ± 0.14
- promoter activity interaction Z-score [3, 14]: -0.0604 ± 0.083
- promoter activity interaction Z-score [3, 15]: -0.3379 ± 0.00077
- promoter activity interaction Z-score [3, 16]: 0.243 ± 0.29
- promoter activity interaction Z-score [3, 17]: 0.261 ± 0.15
- promoter activity interaction Z-score [3, 18]: 0.0432 ± 0.23
- promoter activity interaction Z-score [4, 7]: 0.143 ± 0.35
- promoter activity interaction Z-score [4, 8]: -0.548 ± 0.49
- promoter activity interaction Z-score [4, 9]: -0.0741 ± 0.49
- promoter activity interaction Z-score [4, 10]: -0.204 ± 0.27
- promoter activity interaction Z-score [4, 11]: 0.403 ± 0.76
- promoter activity interaction Z-score [4, 12]: -0.533 ± 0.12
- promoter activity interaction Z-score [4, 13]: -0.17 ± 0.038
- promoter activity interaction Z-score [4, 14]: 0.0114 ± 0.73
- promoter activity interaction Z-score [4, 15]: -0.312 ± 0.44
- promoter activity interaction Z-score [4, 16]: -0.025 ± 0.62
- promoter activity interaction Z-score [4, 17]: -0.475 ± 0.67
- promoter activity interaction Z-score [4, 18]: -0.073 ± 1.2
- promoter activity interaction Z-score [5, 7]: 0.0812 ± 0.014
- promoter activity interaction Z-score [5, 8]: 0.114 ± 0.011
- promoter activity interaction Z-score [5, 9]: 0.166 ± 0.057
- promoter activity interaction Z-score [5, 10]: 0.145 ± 0.29
- promoter activity interaction Z-score [5, 11]: 0.222 ± 0.12
- promoter activity interaction Z-score [5, 12]: 0.143 ± 0.22
- promoter activity interaction Z-score [5, 13]: 0.159 ± 0.22
- promoter activity interaction Z-score [5, 14]: 0.00336 ± 0.19
- promoter activity interaction Z-score [5, 15]: -0.146 ± 0.12
- promoter activity interaction Z-score [5, 16]: -0.0654 ± 0.045
- promoter activity interaction Z-score [5, 17]: 0.255 ± 0.11
- promoter activity interaction Z-score [5, 18]: -0.0397 ± 0.37
- promoter activity interaction Z-score [6, 7]: -0.564 ± 0.28
- promoter activity interaction Z-score [6, 8]: 0.134 ± 0.67
- promoter activity interaction Z-score [6, 9]: 0.613 ± 0.26
- promoter activity interaction Z-score [6, 10]: -0.636 ± 0.056
- promoter activity interaction Z-score [6, 11]: 0.674 ± 0.6
- promoter activity interaction Z-score [6, 12]: -0.149 ± 1.3
- promoter activity interaction Z-score [6, 13]: 0.0751 ± 0.037
- promoter activity interaction Z-score [6, 14]: -0.124 ± 0.055
- promoter activity interaction Z-score [6, 15]: -0.115 ± 0.33
- promoter activity interaction Z-score [6, 16]: -0.727 ± 1.3
- promoter activity interaction Z-score [6, 17]: -0.374 ± 0.56
- promoter activity interaction Z-score [6, 18]: -0.124 ± 0.67

SMILES: CO[C@H]1/C=C/O[C@@]2(C)Oc3c(C)c(O)c4c(O)c(c(/C=N/N5CCN(C)CC5)c(O)c4c3C2=O)NC(=O)/C(C)=C\C=C\[C@H](C)[C@H](O)[C@@H](C)[C@@H](O)[C@@H](C)[C@H](OC(C)=O)[C@@H]1C [Rifampicin]
- promoter activity interaction Z-score [1, 19]: -0.791 ± 0.2
- promoter activity interaction Z-score [1, 20]: -0.655 ± 0.13
- promoter activity interaction Z-score [1, 21]: -0.627 ± 0.021
- promoter activity interaction Z-score [1, 22]: -0.932 ± 0.2
- promoter activity interaction Z-score [1, 23]: -0.695 ± 0.1
- promoter activity interaction Z-score [1, 24]: -0.516 ± 0.29
- promoter activity interaction Z-score [1, 25]: -0.838 ± 0.088
- promoter activity interaction Z-score [1, 26]: -0.731 ± 0.3
- promoter activity interaction Z-score [1, 27]: -0.811 ± 0.28
- promoter activity interaction Z-score [1, 28]: -0.168 ± 0.19
- promoter activity interaction Z-score [1, 29]: -1.06 ± 0.08
- promoter activity interaction Z-score [1, 30]: -1.31 ± 0.3
- promoter activity interaction Z-score [2, 19]: -0.224 ± 0.14
- promoter activity interaction Z-score [2, 20]: -0.444 ± 0.16
- promoter activity interaction Z-score [2, 21]: -0.287 ± 0.055
- promoter activity interaction Z-score [2, 22]: -0.476 ± 0.024
- promoter activity interaction Z-score [2, 23]: -0.39 ± 0.23
- promoter activity interaction Z-score [2, 24]: -0.505 ± 0.12
- promoter activity interaction Z-score [2, 25]: -0.336 ± 0.076
- promoter activity interaction Z-score [2, 26]: -0.31 ± 0.041
- promoter activity interaction Z-score [2, 27]: -0.432 ± 0.21
- promoter activity interaction Z-score [2, 28]: -0.471 ± 0.047
- promoter activity interaction Z-score [2, 29]: -0.229 ± 0.029
- promoter activity interaction Z-score [2, 30]: -0.507 ± 0.018
- promoter activity interaction Z-score [2, 31]: -0.505 ± 0.31
- promoter activity interaction Z-score [3, 19]: -0.966 ± 0.35
- promoter activity interaction Z-score [3, 20]: -1.53 ± 0.33
- promoter activity interaction Z-score [3, 21]: -1.43 ± 0.2
- promoter activity interaction Z-score [3, 22]: -1.07 ± 0.04
- promoter activity interaction Z-score [3, 23]: -1.06 ± 0.5
- promoter activity interaction Z-score [3, 24]: -2.11 ± 0.12
- promoter activity interaction Z-score [3, 25]: -1.62 ± 0.39
- promoter activity interaction Z-score [3, 26]: -0.784 ± 0.23
- promoter activity interaction Z-score [3, 27]: -2.01 ± 0.86
- promoter activity interaction Z-score [3, 28]: -2.895 ± 0.0098
- promoter activity interaction Z-score [3, 29]: -2.58 ± 0.26
- promoter activity interaction Z-score [3, 30]: -1.59 ± 0.43
- promoter activity interaction Z-score [4, 19]: -0.184 ± 0.35
- promoter activity interaction Z-score [4, 20]: -0.802 ± 0.3
- promoter activity interaction Z-score [4, 21]: -0.501 ± 0.085
- promoter activity interaction Z-score [4, 22]: -0.537 ± 0.55
- promoter activity interaction Z-score [4, 23]: 0.236 ± 0.31
- promoter activity interaction Z-score [4, 24]: -0.639 ± 0.41
- promoter activity interaction Z-score [4, 25]: -0.575 ± 0.22
- promoter activity interaction Z-score [4, 26]: -0.311 ± 0.2
- promoter activity interaction Z-score [4, 27]: -0.918 ± 0.011
- promoter activity interaction Z-score [4, 28]: -0.833 ± 0.44
- promoter activity interaction Z-score [4, 29]: -0.434 ± 0.68
- promoter activity interaction Z-score [4, 30]: -1.71 ± 0.29
- promoter activity interaction Z-score [5, 19]: -0.47 ± 0.0069
- promoter activity interaction Z-score [5, 20]: -0.3407 ± 0.0028
- promoter activity interaction Z-score [5, 21]: -0.44 ± 0.088
- promoter activity interaction Z-score [5, 22]: -1.04 ± 0.46
- promoter activity interaction Z-score [5, 23]: -0.551 ± 0.01
- promoter activity interaction Z-score [5, 24]: -0.657 ± 0.0084
- promoter activity interaction Z-score [5, 25]: -0.53 ± 0.048
- promoter activity interaction Z-score [5, 26]: -1.11 ± 0.17
- promoter activity interaction Z-score [5, 27]: -0.866 ± 0.076
- promoter activity interaction Z-score [5, 28]: -0.906 ± 0.027
- promoter activity interaction Z-score [5, 29]: -0.982 ± 0.24
- promoter activity interaction Z-score [5, 30]: -1.51 ± 0.17
- promoter activity interaction Z-score [5, 31]: -0.811 ± 0.051
- promoter activity interaction Z-score [6, 19]: -0.736 ± 0.25
- promoter activity interaction Z-score [6, 20]: -0.931 ± 0.48
- promoter activity interaction Z-score [6, 21]: -0.816 ± 0.4
- promoter activity interaction Z-score [6, 22]: -1.26 ± 0.3
- promoter activity interaction Z-score [6, 23]: -0.703 ± 0.32
- promoter activity interaction Z-score [6, 24]: -1.19 ± 0.18
- promoter activity interaction Z-score [6, 25]: -0.827 ± 0.14
- promoter activity interaction Z-score [6, 26]: -0.674 ± 0.63
- promoter activity interaction Z-score [6, 27]: -0.555 ± 0.72
- promoter activity interaction Z-score [6, 28]: -0.65 ± 0.61
- promoter activity interaction Z-score [6, 29]: -1.152 ± 0.0016
- promoter activity interaction Z-score [6, 30]: -0.717 ± 0.57
- promoter activity interaction Z-score [6, 31]: 0.0561 ± 0.59
